Binding signal data for one sequence are collected here from paper PMC7862700, “An all-to-all approach to the identification of sequence-specific readers for epigenetic DNA modifications on cytosine”.

What all share (test): DAPPL (digital affinity profiling via proximity ligation, sequencing); 10 mM Tris-HCl pH 7.5, 50 mM NaCl, 1 mM DTT, 4% glycerol, room temperature, 30 min; GST-TFs on glutathione beads, 16-mer random dsDNA library, 0.1% formaldehyde crosslink after washing; high values mean tight binding
One experiment concerns the target T1, FLI1 (Homo sapiens, UniProt Q01543 1-452).
T1 sequence: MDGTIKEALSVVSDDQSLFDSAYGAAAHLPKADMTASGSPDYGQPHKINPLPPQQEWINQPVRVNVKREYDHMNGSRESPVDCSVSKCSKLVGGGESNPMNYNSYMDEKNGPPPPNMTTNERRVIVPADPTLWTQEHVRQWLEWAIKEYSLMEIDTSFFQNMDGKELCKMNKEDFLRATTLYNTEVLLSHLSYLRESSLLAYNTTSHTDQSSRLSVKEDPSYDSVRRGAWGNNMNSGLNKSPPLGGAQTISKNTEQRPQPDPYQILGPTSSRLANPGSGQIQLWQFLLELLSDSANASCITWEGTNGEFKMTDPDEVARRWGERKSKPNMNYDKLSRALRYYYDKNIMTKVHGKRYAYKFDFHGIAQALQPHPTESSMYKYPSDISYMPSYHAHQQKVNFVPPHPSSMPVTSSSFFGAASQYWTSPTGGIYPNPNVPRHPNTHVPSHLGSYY
The conditions noted are these: protein: recombinant; tags: N-terminal GST; dsDNA, one strand shown. Summed up:
(§1)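 The binding signal reported is, for every hexamer, its read frequency for a factor over its read frequency for the tag-only sample. Reads came from pools of yeast-expressed, GST-fused human transcription factors on glutathione beads, barcoded with DNA and mixed with that sample, which were incubated with 200 nmole of a random double-stranded 16-mer DNA library in Tris/NaCl/DTT/glycerol buffer at room temperature for 30 min. After washing, the pools were crosslinked with 0.1% formaldehyde, proximity-ligated with BsaI/T4 ligase for 1 h at 37 °C, PCR-amplified and sequenced on an Illumina NextSeq500.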

The next experiment addresses T2, ELK1 (Homo sapiens, UniProt P19419 1-428).
T2 sequence: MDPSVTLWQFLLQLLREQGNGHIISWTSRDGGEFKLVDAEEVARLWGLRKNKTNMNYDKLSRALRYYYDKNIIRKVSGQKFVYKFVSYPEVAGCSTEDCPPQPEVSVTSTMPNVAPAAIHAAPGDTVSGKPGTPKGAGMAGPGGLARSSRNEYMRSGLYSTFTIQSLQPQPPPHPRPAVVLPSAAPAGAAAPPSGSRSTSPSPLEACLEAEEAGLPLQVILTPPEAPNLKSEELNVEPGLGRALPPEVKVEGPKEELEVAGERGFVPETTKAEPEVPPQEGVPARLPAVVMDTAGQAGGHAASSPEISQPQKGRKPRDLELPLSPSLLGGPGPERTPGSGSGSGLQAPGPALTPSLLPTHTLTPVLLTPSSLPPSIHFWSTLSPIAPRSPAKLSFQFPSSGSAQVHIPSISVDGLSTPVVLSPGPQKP
The note with it: protein: recombinant; tags: N-terminal GST; dsDNA, one strand shown. Summed up: as §1

A further experiment has as its target T3, GABPA (Homo sapiens, UniProt Q06546 1-454).
T3 sequence: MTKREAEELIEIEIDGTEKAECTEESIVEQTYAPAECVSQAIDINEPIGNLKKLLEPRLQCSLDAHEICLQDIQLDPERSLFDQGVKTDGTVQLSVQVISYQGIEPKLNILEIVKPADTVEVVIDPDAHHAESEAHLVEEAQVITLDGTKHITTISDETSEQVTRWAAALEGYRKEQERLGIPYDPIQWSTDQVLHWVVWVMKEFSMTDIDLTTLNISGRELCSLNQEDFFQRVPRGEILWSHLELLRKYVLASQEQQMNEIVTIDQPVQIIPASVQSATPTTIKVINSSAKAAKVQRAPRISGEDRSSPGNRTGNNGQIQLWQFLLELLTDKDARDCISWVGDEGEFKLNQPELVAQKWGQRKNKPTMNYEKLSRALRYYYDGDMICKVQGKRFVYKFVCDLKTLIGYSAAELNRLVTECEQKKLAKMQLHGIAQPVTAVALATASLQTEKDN
The note with it: protein: recombinant; tags: N-terminal GST; dsDNA, one strand shown. Put shortly:
as §1

In a further experiment the target is T4, ERG (Homo sapiens, UniProt P11308 1-479).
T4 sequence: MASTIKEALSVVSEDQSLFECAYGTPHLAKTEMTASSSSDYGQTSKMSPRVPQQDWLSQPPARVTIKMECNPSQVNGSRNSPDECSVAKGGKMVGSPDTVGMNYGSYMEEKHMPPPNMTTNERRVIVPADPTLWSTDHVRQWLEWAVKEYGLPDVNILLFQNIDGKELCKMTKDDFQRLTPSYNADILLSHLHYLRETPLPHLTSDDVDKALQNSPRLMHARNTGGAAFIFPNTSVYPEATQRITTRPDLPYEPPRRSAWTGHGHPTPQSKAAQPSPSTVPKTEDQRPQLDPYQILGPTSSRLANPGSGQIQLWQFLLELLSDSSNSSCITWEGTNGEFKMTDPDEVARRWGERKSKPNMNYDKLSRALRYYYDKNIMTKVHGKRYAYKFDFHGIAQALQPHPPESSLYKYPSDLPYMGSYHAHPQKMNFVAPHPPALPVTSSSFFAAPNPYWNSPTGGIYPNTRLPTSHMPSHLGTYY
The note with it: protein: recombinant; tags: N-terminal GST; dsDNA, one strand shown. Summed up:
as §1

A further experiment has as its target ELF1 (Homo sapiens, UniProt P32519 1-619). The note with it: protein: recombinant; tags: N-terminal GST; dsDNA, one strand shown. Summed up: as §1
The target of another experiment is T5, EHF (Homo sapiens, UniProt Q9NZC4 1-300).
T5 sequence: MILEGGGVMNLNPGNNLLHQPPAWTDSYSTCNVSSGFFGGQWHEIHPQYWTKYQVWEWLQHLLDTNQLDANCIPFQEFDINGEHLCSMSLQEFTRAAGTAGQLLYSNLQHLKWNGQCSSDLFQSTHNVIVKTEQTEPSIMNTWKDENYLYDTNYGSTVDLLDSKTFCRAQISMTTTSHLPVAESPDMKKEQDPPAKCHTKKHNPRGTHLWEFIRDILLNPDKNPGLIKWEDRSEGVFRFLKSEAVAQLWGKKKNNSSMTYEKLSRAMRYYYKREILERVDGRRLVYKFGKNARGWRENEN
The note with it: protein: recombinant; tags: N-terminal GST; dsDNA, one strand shown. Summed up:
as §1

The next experiment concerns the target SPI1 (Homo sapiens, UniProt P17947 1-270). The conditions noted are these: protein: recombinant; tags: N-terminal GST; dsDNA, one strand shown. Summed up: as §1
In another experiment the target is SPIB (Homo sapiens, UniProt Q01892 1-262). The conditions noted are these: protein: recombinant; tags: N-terminal GST; dsDNA, one strand shown. Put shortly: as §1
Sequence of SPIB (Q01892 whole entry): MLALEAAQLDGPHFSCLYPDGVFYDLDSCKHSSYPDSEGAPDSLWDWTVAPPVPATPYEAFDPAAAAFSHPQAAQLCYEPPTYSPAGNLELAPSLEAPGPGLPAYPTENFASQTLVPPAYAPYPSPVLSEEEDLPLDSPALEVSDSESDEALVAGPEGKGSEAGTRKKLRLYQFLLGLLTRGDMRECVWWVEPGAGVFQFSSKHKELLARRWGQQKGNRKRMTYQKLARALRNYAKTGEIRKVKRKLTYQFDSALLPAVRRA
Another experiment concerns the target T6, FEV (Homo sapiens, UniProt Q99581 1-238).
T6 sequence: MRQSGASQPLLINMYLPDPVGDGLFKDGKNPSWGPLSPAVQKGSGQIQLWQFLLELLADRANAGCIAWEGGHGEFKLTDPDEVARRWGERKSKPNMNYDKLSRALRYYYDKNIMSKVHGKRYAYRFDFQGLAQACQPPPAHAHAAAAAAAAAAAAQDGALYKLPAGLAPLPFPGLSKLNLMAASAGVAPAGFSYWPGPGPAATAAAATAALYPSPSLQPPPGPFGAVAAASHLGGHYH
The conditions noted are these: protein: recombinant; tags: N-terminal GST; dsDNA, one strand shown. Put shortly:
as §1

A further experiment deals with ETV5 (Homo sapiens, UniProt P41161 1-510). The conditions noted are these: protein: recombinant; tags: N-terminal GST; dsDNA, one strand shown. Put shortly:
as §1

For another experiment, the target named is HSF1 (Homo sapiens, UniProt Q00613 1-529). The conditions noted are these: protein: recombinant; tags: N-terminal GST; chain copies: 3; dsDNA, one strand shown. Put shortly: as §1
Sequence of HSF1 (Q00613 whole entry): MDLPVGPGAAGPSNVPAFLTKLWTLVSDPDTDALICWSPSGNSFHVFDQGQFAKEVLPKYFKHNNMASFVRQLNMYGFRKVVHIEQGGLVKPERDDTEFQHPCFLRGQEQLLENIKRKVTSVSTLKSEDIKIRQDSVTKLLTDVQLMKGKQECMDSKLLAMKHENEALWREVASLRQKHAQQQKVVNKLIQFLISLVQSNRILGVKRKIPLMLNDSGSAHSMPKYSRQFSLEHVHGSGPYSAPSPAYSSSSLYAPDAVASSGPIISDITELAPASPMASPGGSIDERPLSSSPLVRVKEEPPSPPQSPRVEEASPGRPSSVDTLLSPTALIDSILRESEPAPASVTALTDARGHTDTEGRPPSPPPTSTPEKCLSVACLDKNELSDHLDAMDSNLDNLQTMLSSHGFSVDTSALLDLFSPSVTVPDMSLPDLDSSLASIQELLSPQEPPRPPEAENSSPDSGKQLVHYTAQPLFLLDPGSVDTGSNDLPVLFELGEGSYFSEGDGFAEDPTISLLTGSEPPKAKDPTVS
The next experiment deals with T7, SPIC (Homo sapiens, UniProt Q8N5J4 1-248).
T7 sequence: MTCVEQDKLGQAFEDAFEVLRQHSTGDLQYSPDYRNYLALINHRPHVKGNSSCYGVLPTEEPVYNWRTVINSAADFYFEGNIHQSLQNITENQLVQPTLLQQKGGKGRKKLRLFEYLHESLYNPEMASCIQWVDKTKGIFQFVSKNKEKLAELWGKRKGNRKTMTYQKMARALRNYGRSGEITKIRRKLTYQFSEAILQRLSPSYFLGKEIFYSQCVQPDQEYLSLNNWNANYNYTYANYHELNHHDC
The note with it: protein: recombinant; tags: N-terminal GST; dsDNA, one strand shown. Summed up:
as §1

Another experiment addresses ELF4 (Homo sapiens, UniProt Q99607 1-663). The conditions noted are these: protein: recombinant; tags: N-terminal GST; dsDNA, one strand shown. Put shortly: as §1
The target of another experiment is T8, ELK4 (Homo sapiens, UniProt P28324-2 1-405).
T8 sequence: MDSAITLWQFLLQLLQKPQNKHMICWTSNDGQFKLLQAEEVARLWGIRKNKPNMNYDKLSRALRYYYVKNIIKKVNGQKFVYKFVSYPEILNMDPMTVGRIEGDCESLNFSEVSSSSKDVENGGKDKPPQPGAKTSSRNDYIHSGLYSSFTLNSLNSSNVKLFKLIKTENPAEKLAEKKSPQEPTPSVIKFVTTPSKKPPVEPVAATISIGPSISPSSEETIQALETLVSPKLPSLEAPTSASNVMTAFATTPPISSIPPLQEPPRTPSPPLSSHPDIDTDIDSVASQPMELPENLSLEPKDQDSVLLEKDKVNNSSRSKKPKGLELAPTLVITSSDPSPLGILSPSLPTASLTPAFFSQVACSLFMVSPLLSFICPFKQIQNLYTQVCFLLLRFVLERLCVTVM
The conditions noted are these: protein: recombinant; tags: N-terminal GST; dsDNA, one strand shown. Put shortly:
as §1

The next experiment concerns the target T9, ETV2 (Homo sapiens, UniProt O00321 1-342).
T9 sequence: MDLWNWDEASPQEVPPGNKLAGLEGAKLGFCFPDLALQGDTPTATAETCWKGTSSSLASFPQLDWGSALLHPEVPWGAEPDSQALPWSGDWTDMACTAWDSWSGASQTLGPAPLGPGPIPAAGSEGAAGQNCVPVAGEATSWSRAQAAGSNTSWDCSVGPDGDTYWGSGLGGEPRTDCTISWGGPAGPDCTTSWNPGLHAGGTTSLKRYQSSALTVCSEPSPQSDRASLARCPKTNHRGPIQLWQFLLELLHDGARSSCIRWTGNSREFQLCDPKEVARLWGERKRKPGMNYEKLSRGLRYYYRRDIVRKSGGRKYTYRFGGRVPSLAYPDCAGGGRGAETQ
The note with it: protein: recombinant; tags: N-terminal GST; dsDNA, one strand shown. Put shortly: as §1

Another experiment deals with T10, ELF3 (Homo sapiens, UniProt P78545 1-371).
T10 sequence: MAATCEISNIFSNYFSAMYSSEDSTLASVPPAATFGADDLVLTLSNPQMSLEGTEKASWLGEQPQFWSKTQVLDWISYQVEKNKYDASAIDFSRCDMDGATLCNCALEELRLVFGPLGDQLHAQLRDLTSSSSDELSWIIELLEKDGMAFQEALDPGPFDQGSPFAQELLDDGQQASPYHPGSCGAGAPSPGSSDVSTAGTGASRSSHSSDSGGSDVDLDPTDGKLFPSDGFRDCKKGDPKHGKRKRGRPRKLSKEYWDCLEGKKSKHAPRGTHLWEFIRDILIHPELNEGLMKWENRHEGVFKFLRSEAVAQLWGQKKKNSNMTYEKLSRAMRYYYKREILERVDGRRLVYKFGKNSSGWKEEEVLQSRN
The note with it: protein: recombinant; tags: N-terminal GST; dsDNA, one strand shown. Put shortly: as §1

A further experiment concerns the target CRX (Homo sapiens, UniProt O43186 1-299). The conditions noted are these: protein: recombinant; tags: N-terminal GST; dsDNA, one strand shown. Summed up: as §1
In another experiment the target is ETV1 (Homo sapiens, UniProt P50549 1-477). The conditions noted are these: protein: recombinant; tags: N-terminal GST; dsDNA, one strand shown. Summed up: as §1
Sequence of ETV1 (P50549 whole entry): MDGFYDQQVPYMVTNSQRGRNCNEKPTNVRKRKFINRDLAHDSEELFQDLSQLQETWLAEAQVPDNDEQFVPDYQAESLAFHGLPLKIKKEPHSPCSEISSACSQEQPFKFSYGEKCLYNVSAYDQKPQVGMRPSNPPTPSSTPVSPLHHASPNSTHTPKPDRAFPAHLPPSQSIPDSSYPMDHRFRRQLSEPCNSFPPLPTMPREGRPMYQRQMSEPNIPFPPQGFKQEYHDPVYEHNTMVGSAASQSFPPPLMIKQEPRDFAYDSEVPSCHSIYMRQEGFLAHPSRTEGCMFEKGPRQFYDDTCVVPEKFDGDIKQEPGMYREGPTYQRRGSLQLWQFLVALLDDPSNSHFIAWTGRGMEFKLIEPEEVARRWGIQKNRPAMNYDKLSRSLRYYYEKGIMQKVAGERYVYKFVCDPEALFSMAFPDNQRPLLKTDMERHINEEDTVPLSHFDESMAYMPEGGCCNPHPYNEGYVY

Sequence of ELF4 (Q99607 whole entry): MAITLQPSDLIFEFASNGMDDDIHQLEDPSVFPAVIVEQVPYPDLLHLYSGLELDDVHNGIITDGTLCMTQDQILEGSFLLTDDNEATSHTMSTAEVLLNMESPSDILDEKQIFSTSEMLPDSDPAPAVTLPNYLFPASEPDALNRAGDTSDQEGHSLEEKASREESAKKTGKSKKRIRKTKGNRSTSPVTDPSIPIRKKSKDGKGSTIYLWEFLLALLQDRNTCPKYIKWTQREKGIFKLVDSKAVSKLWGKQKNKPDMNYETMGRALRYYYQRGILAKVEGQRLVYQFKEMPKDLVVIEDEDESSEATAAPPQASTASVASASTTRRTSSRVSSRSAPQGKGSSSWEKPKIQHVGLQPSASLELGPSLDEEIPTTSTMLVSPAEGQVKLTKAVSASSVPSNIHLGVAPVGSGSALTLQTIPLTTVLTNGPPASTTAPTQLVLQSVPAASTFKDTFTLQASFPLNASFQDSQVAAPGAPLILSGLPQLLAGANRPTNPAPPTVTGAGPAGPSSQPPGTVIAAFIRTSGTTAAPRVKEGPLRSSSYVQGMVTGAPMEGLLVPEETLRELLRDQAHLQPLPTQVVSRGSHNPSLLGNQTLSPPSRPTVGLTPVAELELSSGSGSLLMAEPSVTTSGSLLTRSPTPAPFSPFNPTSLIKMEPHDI
Sequence of CRX (O43186 whole entry): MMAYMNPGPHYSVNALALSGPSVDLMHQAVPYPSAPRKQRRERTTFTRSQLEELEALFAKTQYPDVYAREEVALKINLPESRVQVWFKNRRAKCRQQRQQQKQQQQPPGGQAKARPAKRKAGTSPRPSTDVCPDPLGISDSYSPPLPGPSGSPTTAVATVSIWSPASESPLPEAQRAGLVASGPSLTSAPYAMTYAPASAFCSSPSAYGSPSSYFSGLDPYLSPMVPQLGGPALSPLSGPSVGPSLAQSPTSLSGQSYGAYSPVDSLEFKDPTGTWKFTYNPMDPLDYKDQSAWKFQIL
Sequence of ELF1 (P32519 whole entry): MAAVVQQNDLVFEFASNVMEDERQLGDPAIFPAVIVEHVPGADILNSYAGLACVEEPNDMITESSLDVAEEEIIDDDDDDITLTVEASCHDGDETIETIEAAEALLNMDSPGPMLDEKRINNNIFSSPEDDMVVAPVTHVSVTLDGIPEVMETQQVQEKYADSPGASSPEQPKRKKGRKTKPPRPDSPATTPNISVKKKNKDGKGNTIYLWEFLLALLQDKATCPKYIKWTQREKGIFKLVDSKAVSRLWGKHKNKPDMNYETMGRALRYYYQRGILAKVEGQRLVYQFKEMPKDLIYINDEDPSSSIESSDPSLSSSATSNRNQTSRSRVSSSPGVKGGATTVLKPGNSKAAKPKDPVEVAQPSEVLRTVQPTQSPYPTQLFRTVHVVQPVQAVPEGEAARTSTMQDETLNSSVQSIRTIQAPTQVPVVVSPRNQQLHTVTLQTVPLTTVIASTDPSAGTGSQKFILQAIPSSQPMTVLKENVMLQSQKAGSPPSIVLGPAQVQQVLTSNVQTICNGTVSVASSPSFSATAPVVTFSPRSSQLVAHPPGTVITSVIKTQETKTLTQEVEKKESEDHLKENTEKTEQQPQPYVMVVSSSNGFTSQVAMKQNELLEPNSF
Sequence of ETV5 (P41161 whole entry): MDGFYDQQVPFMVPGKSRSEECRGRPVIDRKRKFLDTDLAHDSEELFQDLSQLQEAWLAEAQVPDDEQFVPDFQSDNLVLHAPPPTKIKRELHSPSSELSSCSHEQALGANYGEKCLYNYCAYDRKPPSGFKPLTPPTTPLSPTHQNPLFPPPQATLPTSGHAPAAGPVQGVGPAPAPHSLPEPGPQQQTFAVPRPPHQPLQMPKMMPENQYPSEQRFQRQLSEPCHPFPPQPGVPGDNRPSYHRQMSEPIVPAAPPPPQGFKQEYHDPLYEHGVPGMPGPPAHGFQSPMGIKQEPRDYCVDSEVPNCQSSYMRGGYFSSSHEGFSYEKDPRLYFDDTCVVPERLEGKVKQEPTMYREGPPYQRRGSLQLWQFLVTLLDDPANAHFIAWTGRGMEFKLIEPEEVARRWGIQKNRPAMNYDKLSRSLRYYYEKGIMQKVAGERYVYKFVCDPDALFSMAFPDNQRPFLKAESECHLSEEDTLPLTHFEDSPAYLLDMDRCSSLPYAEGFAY

As to ATAGCT, the binding signal with FLI1 is 1.13 fold enrichment (6-mer frequency, TF over GST control); in the experiment with ELK1, 1.08 fold enrichment (6-mer frequency, TF over GST control); with GABPA it was 1.2 fold enrichment (6-mer frequency, TF over GST control); with ERG it was 1.07 fold enrichment (6-mer frequency, TF over GST control); with ELF1, 1.19 fold enrichment (6-mer frequency, TF over GST control); with EHF, 1.25 fold enrichment (6-mer frequency, TF over GST control). Moreover, the binding signal was 1.17 fold enrichment (6-mer frequency, TF over GST control) in the experiment with SPI1; 1.09 fold enrichment (6-mer frequency, TF over GST control) with SPIB; 1.16 fold enrichment (6-mer frequency, TF over GST control) in the experiment with FEV; 1.2 fold enrichment (6-mer frequency, TF over GST control) with ETV5; 1.06 fold enrichment (6-mer frequency, TF over GST control) with HSF1; 1.15 fold enrichment (6-mer frequency, TF over GST control) with SPIC. The binding signal with ELF4 is 1.07 fold enrichment (6-mer frequency, TF over GST control); with ELK4, 1.25 fold enrichment (6-mer frequency, TF over GST control); in the experiment with ETV2, 1.27 fold enrichment (6-mer frequency, TF over GST control); in the experiment with ELF3, 1.26 fold enrichment (6-mer frequency, TF over GST control); in the experiment with CRX it was 1.26 fold enrichment (6-mer frequency, TF over GST control); in the experiment with ETV1, 1.11 fold enrichment (6-mer frequency, TF over GST control).
